# About 65 (0.1%) of roughly 60,000 compounds were called active. Where a call stands in place of a potency, no number is given. Calls come from the whole dose curve; as a rule, active = well fitted inhibition curve with a large enough effect; inconclusive = small, poorly fitted or top-dose-only effect; inactive = no such curve, though single readings can be large or run the other way. Only a selection was taken, and actives are over-represented in it overall.
# Target: Ubiquitin carboxyl-terminal hydrolase 2 (Homo sapiens) (UniProt O75604)
# Sequence (O75604 whole entry, looked up): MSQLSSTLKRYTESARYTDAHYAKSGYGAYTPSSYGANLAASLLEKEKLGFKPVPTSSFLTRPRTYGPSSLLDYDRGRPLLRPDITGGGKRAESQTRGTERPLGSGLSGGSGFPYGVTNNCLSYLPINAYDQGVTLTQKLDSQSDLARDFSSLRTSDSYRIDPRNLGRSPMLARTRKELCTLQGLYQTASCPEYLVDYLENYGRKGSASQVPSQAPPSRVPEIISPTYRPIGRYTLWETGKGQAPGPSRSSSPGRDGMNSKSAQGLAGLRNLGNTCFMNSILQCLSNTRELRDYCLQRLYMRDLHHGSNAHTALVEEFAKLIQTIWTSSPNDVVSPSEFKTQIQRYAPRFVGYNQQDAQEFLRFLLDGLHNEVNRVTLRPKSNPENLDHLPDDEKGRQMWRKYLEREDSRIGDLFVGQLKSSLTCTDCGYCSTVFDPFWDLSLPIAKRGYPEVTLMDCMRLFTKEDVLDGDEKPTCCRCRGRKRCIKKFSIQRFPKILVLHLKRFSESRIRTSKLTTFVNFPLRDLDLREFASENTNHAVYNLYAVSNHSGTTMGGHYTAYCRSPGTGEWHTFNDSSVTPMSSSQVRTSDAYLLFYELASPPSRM
# Test: qHTS Assay for Inhibitors of Ubiquitin-specific Protease USP2a; note: nearly all actives have a fitted effect of over 60% in size
# Settings: USP2a enzymatic assay; Potency: qHTS inhibition; series mostly up to 38.3 µM
# Outline: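 USP2 core (20 nM final) was preincubated with compound for 30 min at RT in 20 mM Tris-HCl pH 8.0, 2 mM CaCl2, 2 mM beta-mercaptoethanol; Ub-PLA2 (20 nM) plus NBD C6-HPC (20 uM) then added, fluorescence read after 2.5 h.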
# Potency is the fitted concentration of half-maximal effect.
Structure (SMILES),"activity change, negative = inhibition",Potency
Cc1c(S(=O)(=O)O)oc2c1C(=O)C(=O)c1c-2ccc2c1CCCC2(C)C,inactive,
CC[C@@H]1Cc2cc(O)ccc2C2=C1c1ccc(O)cc1C[C@H]2CC,,25.1 µM (active)
CCN(CC)CCN1C(=O)C(=O)/C(=C(/O)c2ccccc2)C1c1ccccc1F (stereo unspecified),inactive,
CC(=O)Nc1ccc(S(=O)(=O)N2CCSCC2)cc1,inactive,
COc1ccc(C2CC(=O)C=C(NCC3CCCO3)C2)cc1 (stereo unspecified),inactive,
COC1[C@H](OC(N)=O)C(O)[C@H](Oc2ccc3c(O)c(NC(=O)c4ccc(O)c(CC=C(C)C)c4)c(=O)oc3c2C)OC1(C)C (stereo partly specified),inactive,
COc1cccc(C(CC(=O)NCCN2CCOCC2)NS(=O)(=O)c2ccc(C)cc2)c1OC (stereo unspecified),inactive,
CN1CCCC1CCO[C@@](C)(c1ccccc1)c1ccc(Cl)cc1 (stereo partly specified),inactive,
Cc1ccc(S(=O)(=O)N(C)CC(=O)NC2CCCC2)cc1,inactive,
Nc1ncnc2c1ncn2C1CC(O)C(CO)O1 (stereo unspecified),inactive,
Cc1nonc1NC(=O)c1ccccc1Br,inactive,
COc1cccc(C2/C(=C(/O)c3ccc(F)cc3)C(=O)C(=O)N2CCN(C)C)c1 (stereo unspecified),4.13% [at 7.66 µM] (inactive),
CCOC(=O)[C@H]1CCC[C@@H](NS(=O)(=O)c2ccc(NC(C)=O)cc2)C1,inactive,
COC(=O)COc1ccc(S(=O)(=O)N2CCOCC2)cc1,inactive,
COc1c2c(cc3occ(-c4ccc5c(c4)OCO5)c(=O)c13)OC(C)(C)C=C2,inactive,
CC1(C)OC2CO[C@]3(COS(N)(=O)=O)OC(C)(C)OC3C2O1 (stereo partly specified),inactive,

Structure (SMILES),"activity change, negative = inhibition",Potency
CCOc1c(N2CCCCC2)c(=O)c1=O,inactive,
CCC(=O)N1c2ccc(S(=O)(=O)CCC(=O)N3CCN(c4ccccc4)CC3)cc2CC1C (stereo unspecified),inactive,
COc1nc(Oc2ccc(=O)n(C)n2)nc(N(C)C)n1,inactive,
C/C(=C\C(=O)c1ccc(Br)cc1)N1CCCCC1,inactive,
CC12C(=O)N(n3cnnc3)C(=O)C1C1C=CC2C1 (stereo unspecified),inactive,
CCCCNc1nc2ccccc2nc1NS(=O)(=O)c1cccs1,inactive,
COc1c(C(C)C)oc2cc3oc(=O)ccc3cc12,inactive,
Cc1cc(=O)n2nc(N3CCCC(C(=O)N4CCN(C)CC4)C3)sc2n1 (stereo unspecified),inactive,
CC(C)(O)CCC(O)[C@@](C)(O)C1CC[C@]2(O)C3=CC(=O)C4CC(O)C(O)C[C@]4(C)C3CC[C@]12C (stereo partly specified),inactive,
Cc1nn(C)c(C)c1S(=O)(=O)N1CCc2ccccc21,inactive,
CC(=O)N1CCC2(CCCN(Cc3ccc(C#N)cc3)C2)CC1,inactive,
CC(=O)N1CCN(CCN=CC2=C(O)CC(C)(C)CC2=O)CC1,inactive,
O=C(c1cc(C(F)(F)F)cc(C(F)(F)F)c1)N1CCC2(CCCN(Cc3ccncc3)C2)CC1,inactive,
Cc1c(NC(=O)Nc2ccccc2Cl)sc(=S)n1C,inactive,
O/N=C1\CC2(Cc3nonc31)OCCO2,inactive,
